# Bioassay records deposited in PubChem by National Center for Advancing Translational Sciences (NCATS).
# FH mod: Identification of activators of human fumarate hydratase by quantitative high-throughput screening | FH coupled MDH/diaphorase resazurin fluorescence, 15 min | Potency, µM (series often up to 79.9 µM), without a hit: at the highest dose activity change, negative = inhibition, most hits filed as inhibitors | Fumarate hydratase, mitochondrial (Homo sapiens), P07954 | 54,000 compounds, 0.22% hits; note: potency is the fitted concentration of half-maximal effect; % is set by controls: 0 for no effect and ±100 for the full control effect; the screen sought activators but most active calls are inhibition curves; nearly all actives have a fitted effect of over 45% in size
# DRV1 agonist: GPR32 (DRV1) agonism, beta-arrestin recruitment | 48,000 compounds, 2.5% hits | activation, % at 76.9 µM | CHO-K1 GPR32 beta-arrestin PathHunter luminescence, 90 min; zero percent set by DMSO-only wells;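 active = activation of at least 60% and not above a set upper limit, about 1 call in 100 departs from these limits; inconclusive = activation of 40% to 60%, or above that upper limit; inactive = activation under 40%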; note: 0% is about no effect
#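 Using DMSO wells as EC0, agonist-induced signal was taken as chemiluminescence from beta-Gal reconstituted upon beta-arrestin recruitment to GPR32 in CHO-K1 cells after 90 min compound treatment.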
# NTMT1 inh: blocks human N-terminal methyltransferase 1 activity | Q9BV86 | NTMT1 MTase-Glo SAH luminescence, purified enzyme | Potency, µM (titrated, usually from 114 µM), for the others: at the top dose activity change, negative = inhibition, actives largely listed as inhibitors | 59,000 compounds, 2.5% hits | AID 1645870;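 note: potency is the fitted concentration of half-maximal effect; plate controls were DMSO vehicle for no effect and no enzyme for full effect; nearly all actives have a fitted effect of over 65% in size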
# OvCa metastasis: inhibitors of ovarian cancer cell adhesion and invasion in omental model; SKOV3ip1-GFP adhesion/invasion on 3D omental model, fluorescence; Potency, µM (titrated, usually from 45.8 µM), without a hit: at the highest dose activity change, negative = inhibition, actives largely listed as inhibitors; 46,000 compounds, 0.1% hits; AID 1963576;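 note: potency is the fitted concentration of half-maximal effect; plate controls were DMSO wells for no effect and tomatine positive control wells for full effect; nearly all actives have a fitted effect of over 65% in size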
#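 Adhesion/invasion was scored as fixed GFP-labeled SKOV3ip1 cell counts (488/509 nm), normalized to DMSO and tomatine controls. Cancer cells in serum-free medium, with four compound doses (0.36-46 umol/L), sat 2 hr at RT then 16 hr at 37 C on a 48 hr fibroblast/mesothelial/ECM culture.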
# DYRK1A KinaseGlo: human DYRK1A kinase inhibition by ATP depletion readout; shares compounds with NTMT1 inh; recombinant DYRK1A, Kinase-Glo ATP depletion luminescence; Potency, µM (top dose mostly 76.9 µM), inactives show at the top dose activity change, negative = inhibition, usual class: inhibitors; 100 compounds, 80% hits; AID 2705
# CLK4 inh: CLK4 kinase inhibition, SAR round 2. recombinant Clk4, Kinase-Glo ATP luminescence, 4.5 h. shares compounds with NTMT1 inh. 90 compounds, 90% hits. Potency, µM (highest dose often 76.9 µM), for inactives: at the highest dose activity, negative = inhibition, usual class: inhibitors
# Sfp PPTase inh: inhibitors of Bacillus subtilis Sfp PPTase, optimization followup | shares compounds with NTMT1 inh | purified Sfp PPTase enzyme activity, qHTS | Potency, µM (doses to about 114 µM), for the others: at the highest dose activity change, negative = inhibition, hits mostly inhibitors | 230 compounds, 78% hits
# HM489 growth: B. subtilis HM489 growth inhibition | shares compounds with NTMT1 inh | B. subtilis HM489 (acpS-) growth, BacTiter-Glo, 5 h | Potency, µM (doses to about 114 µM), for inactives: top-dose activity change, negative = inhibition, usual class: inhibitors | 220 compounds, 50% hits
# Sfp PPTase gel: inhibits B. subtilis Sfp PPTase in gel assay; purified Sfp PPTase, gel-based product detection; AID 540355; Potency, µM (top dose mostly 250 µM), without a hit: at the highest dose activity change, negative = inhibition, usual class: inhibitors; shares compounds with NTMT1 inh; 220 compounds, 54% hits
# Sfp inh SAR2: inhibits B. subtilis Sfp PPTase in second SAR round; Potency, µM (highest dose often 57.1 µM), for the others: top-dose activity change, negative = inhibition, actives largely listed as inhibitors; purified Sfp enzyme, PPTase activity, qHTS; shares compounds with NTMT1 inh; AID 602370; 230 compounds, 87% hits
# HSD17B4 inh: counter-screen for HPGD inhibitors: human HSD17B4 inhibition. shares compounds with NTMT1 inh. purified HSD17B4, estradiol/NAD+, NADH fluorescence. Potency, µM (doses to about 57.1 µM), inactives show top-dose activity change, negative = inhibition, actives largely listed as inhibitors. 230 compounds, 10% hits
# Target sequence (P51659 whole entry, looked up): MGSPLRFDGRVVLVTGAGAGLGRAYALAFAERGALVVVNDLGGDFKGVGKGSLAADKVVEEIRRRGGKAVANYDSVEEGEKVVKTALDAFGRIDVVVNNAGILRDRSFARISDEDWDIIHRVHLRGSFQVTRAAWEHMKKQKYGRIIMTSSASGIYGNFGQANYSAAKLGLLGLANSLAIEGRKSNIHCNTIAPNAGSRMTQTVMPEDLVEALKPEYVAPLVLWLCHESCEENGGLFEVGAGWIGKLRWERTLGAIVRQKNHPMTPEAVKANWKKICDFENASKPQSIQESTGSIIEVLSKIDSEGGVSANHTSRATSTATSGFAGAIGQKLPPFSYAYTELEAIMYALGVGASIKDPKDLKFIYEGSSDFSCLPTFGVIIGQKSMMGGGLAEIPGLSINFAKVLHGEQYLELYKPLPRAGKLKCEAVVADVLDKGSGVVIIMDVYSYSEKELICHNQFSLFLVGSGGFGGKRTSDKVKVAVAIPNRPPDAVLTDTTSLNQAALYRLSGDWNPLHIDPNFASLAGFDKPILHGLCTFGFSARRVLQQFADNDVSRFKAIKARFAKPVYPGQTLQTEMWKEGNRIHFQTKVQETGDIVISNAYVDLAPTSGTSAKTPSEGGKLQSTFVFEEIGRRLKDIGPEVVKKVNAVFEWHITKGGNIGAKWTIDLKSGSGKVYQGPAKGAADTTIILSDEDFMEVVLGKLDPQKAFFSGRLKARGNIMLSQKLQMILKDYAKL
# ALDH1A1 inh: counter-screen for HPGD inhibitors: human ALDH1A1 inhibition. shares compounds with NTMT1 inh. recombinant ALDH1A1, NADH fluorescence, propionaldehyde/NAD+. Potency, µM (titrated, usually from 57.1 µM), without a hit: at the highest dose activity change, negative = inhibition, usual class: inhibitors. 230 compounds, 93% hits
# NNMT counter: human NNMT inhibition, NTMT1 counter-screen; shares compounds with NTMT1 inh; NNMT MTase-Glo luminescence, SAH detection; 120 compounds, 10% hits; AID 1645878; Potency, µM (top dose mostly 57.1 µM), for inactives: top-dose activity, negative = inhibition, hits mostly inhibitors
# * = called active by the depositor; i = inactive; ? = inconclusive; / = not tested or not shown; [ ] = another dose, or the depositor's remark. Only some compounds are listed: those with a hit (about 3.8% of all), similar ones and a draw of the others. Unless noted, calls come from the whole dose curve; as a rule, active = well fitted curve in the direction sought with a large enough effect; inconclusive = small, poorly fitted or top-dose-only effect, or another doubt; inactive = no such curve, though single readings can be large; an effect the other way counts as inactive or inconclusive.
SMILES,FH mod,DRV1 agonist,NTMT1 inh,OvCa metastasis,others
CC(=O)N1c2nc(-c3ccco3)nn2C2(CCCCC2)[C@@H]2CCCC[C@@H]21,-7%,-4,-18%,i,
C[C@@H](Oc1cc(-c2cnn(C3CCNCC3)c2)cnc1N)c1c(Cl)ccc(F)c1Cl,-8%,/,18µM*,-16%,NNMT counter=?
Cc1ccc(S(=O)(=O)Nc2cc(F)c(F)cc2C(=O)Nc2nc(-c3ccccc3)cs2)cc1,/,/,7%,/,
CC(C)c1cc2c(c(O)c1O)[C@@]13CCCC(C)(C)C1[C@@H](O)[C@@H]2OC3=O (stereo partly drawn),-9%[53.3 µM],/,?,/,NNMT counter=-10%[38.3 µM]
O=C(Nc1ccc(OCc2cc(=O)n3ccsc3n2)cc1)c1ccc(F)cc1,1%,10,8%,-17%,
CN=c1nc(-c2ccccc2)n(-c2ccccc2)s1,?,-2,/,/,NNMT counter=22µM*
CCOC(=O)c1c(NC(=O)Cc2coc3cc(C)cc(C)c23)sc2c1CCC2,-4%,3,-1%,2%,
Cc1ccc(-c2nc3scc(CCNS(=O)(=O)c4ccc(C)c(C)c4)n3n2)cc1,-21%,7,9%,8%,
Cc1cc(C)nc(NC(=S)N2CCN(c3ccc(NS(C)(=O)=O)nn3)CC2)c1,/,/,-26%[57.5 µM],/,Sfp PPTase inh=?;HM489 growth=0%;Sfp PPTase gel=?;Sfp inh SAR2=4.6µM*;HSD17B4 inh=-21%;ALDH1A1 inh=24µM*
Fc1ccccc1CNCc1ccc(-c2ccnc3[nH]ccc23)cc1,-6%,/,?,/,NNMT counter=?
COc1cc2nc(N3CCN(C(=O)c4ccco4)C4CCCCC43)nc(N)c2cc1OC (stereo not drawn),-7%,/,?,/,NNMT counter=24%
CC(C)CC(=O)OC[C@H]1O[C@@](COC(=O)CC(C)C)(O[C@H]2O[C@H](CO)[C@@H](O)[C@H](O)[C@H]2OC(=O)CC(C)C)[C@@H](OC(=O)CC(C)C)[C@@H]1O,-1%[20.6 µM],/,2%[12.6 µM],/,
CCOc1ccc(NC(=O)c2ccc3[nH]c(C)c(C)c3c2)cc1,?,9,-9%,1%,
CC(C)c1ccc(NC(=O)Cn2nnc(C(=O)NCc3cccs3)c2N)cc1,1%,-2,3%,24%,
CN1CCc2cc(Cl)c(O)cc2[C@@H](c2cccc3c2OCC3)C1,5%,/,13%[57.5 µM],/,
CCc1cnc2c(c1SCC(=O)N1CCCCC1)c(=O)n(C)c(=O)n2C,2%,-5,-1%,6%,
Nc1ccc(C(=O)Nc2cccc(-c3nc(N4CCOCC4)c4oc5ncccc5c4n3)c2)cn1,-10%,/,11%,3%,NNMT counter=-18%
CC1=C(C(N)=O)C(c2cccc(Br)c2)n2nc(SCc3ccccc3)nc2N1 (stereo not drawn),6%,1,0%,19%,
C/C=C/c1ccc2oc(-c3ccc(O)c(OC)c3)c(C)c2c1,?,/,4%[57.5 µM],/,NNMT counter=-9%
Nc1ncnc2c1nc(N)n2[C@@H]1O[C@H](CO)[C@@H](O)[C@H]1O,-1%,/,125%[57.5 µM],/,NNMT counter=19%
CC(=O)Nc1ccc2nc(SCc3ccccc3)sc2c1,?,?,4%,-25%,
Nc1ccc(-c2nnc(NC(=O)Nc3ccc(Cl)c(Cl)c3)s2)cc1,/,/,-5%,/,
Cc1ccc(NC(=O)N2CCN(c3nc(N)nc4sc(-c5cccnc5)nc34)CC2)cc1,-18%,/,-2%[57.5 µM],/,NNMT counter=15%
Cc1ccc(Nc2c(-c3ccc(N4CCOCC4)cc3)nc3ncccn23)cc1,-4%,-19,21%,21%,
Cc1ccnc(C(=S)N2CCN(c3cccc(C(F)(F)F)c3)CC2)c1,/,/,-2%,/,Sfp PPTase inh=?;HM489 growth=?;Sfp PPTase gel=6%;Sfp inh SAR2=?;HSD17B4 inh=-7%;ALDH1A1 inh=17µM*
SMILES,FH mod,DRV1 agonist,NTMT1 inh,OvCa metastasis,others
Cc1ccc(Cc2nc3ccccc3nc2SCC(=O)NCc2ccc(F)cc2)cc1,-23%,-23,10%,i,
CNC(=O)c1ccc2c(c1)N=C(C)c1cc(C)ccc1S2,-11%,12,12%,-5%,
CC(O)c1ccc(-c2ccc3ncnc(NCCc4cnc[nH]4)c3c2)o1 (stereo not drawn),/,/,?,/,CLK4 inh=1.5µM*
Cc1ccc(-n2c(C)cc(-c3nnc4n3CCCCC4)c2C)cc1,/,/,3%,/,HSD17B4 inh=7%;ALDH1A1 inh=?
C[C@@H](Oc1cc(-n2cnc3ccc(OC4CCN(C)CC4)cc32)sc1C(N)=O)c1ccccc1C(F)(F)F,-11%,/,2.2µM*,/,NNMT counter=?
CC(C)c1cc2c(c(O)c1O)[C@@]13CCCC(C)(C)[C@@H]1[C@H](OC3=O)C2=O,?,/,-10%[29.8 µM],/,NNMT counter=?
CN(CCc1ccco1)c1ncnc2ccc(-c3ccc4c(c3)OCO4)cc12,/,/,?,/,CLK4 inh=0.092µM*
COc1ccc(CNCCCSc2nnnn2-c2ccccc2)cc1,1%,-6,-10%,1%,
COCC(=O)NCc1nc2cccnc2n1Cc1ccc(F)cc1,-19%,-2,-2%,-2%,
O=C1CC(c2cc(F)cc(F)c2)c2cc3c(cc2N1)OCO3 (stereo not drawn),0%,38,13%,i,
